Assay [1] can be described thus: qHTS assay to identify small molecule antagonists of the androgen receptor (AR) signaling pathway using the MDA cell line in the presence of 0.5 nM R1881 - cell viability counter screen (AID 1259242). Further: nearly all actives have a fitted effect of over 45% in size. The procedure, abridged: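 Viability of MDA-kb2 cells was multiplexed with the luciferase AR readout; after 16 hr with compounds and R1881 at 0.5 nM final, CellTiter-Fluor fluorescence was recorded.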

In assay [2] the target is Androgen receptor (Homo sapiens) (UniProt P10275). In words: qHTS assay to identify small molecule antagonists of the androgen receptor (AR) signaling pathway using the MDA cell line in the presence of 0.5 nM R1881 (AID 1259243). Further: nearly all actives have a fitted effect of over 50% in size. Further: potency means the concentration at half of the fitted maximal effect. In short, it runs like this: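 Reporter cells cultured without CO2 receive test chemicals, then 0.5 nM R1881 final; after 16 hr at 37C, ONE-Glo is added and light output recorded.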
A general note: Quantitative high-throughput screening tests each substance at several concentrations.

Assay [3] concerns the target Estrogen receptor (Homo sapiens) (UniProt P03372). The assay is described as follows: qHTS assay to identify small molecule antagonists of the estrogen receptor alpha (ER-alpha) signaling pathway using the BG1 cell line in the presence of 0.1 nM 17-beta-estradiol (AID 1259244). Further: nearly all actives have a fitted effect of over 50% in size. The procedure, abridged:
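Estradiol at 0.1 nM (final) stimulates the endogenous ER-alpha of VM7Luc4E2 cells carrying an ERE-driven luciferase; compounds are co-incubated 22 h at 37C and luciferase output quantified by luminescence.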

A short description of assay [4]: qHTS assay to identify small molecule HDAC inhibitors - cell viability counter screen (AID 1259365). Further: series mostly up to about 92 µM; nearly all actives have a fitted effect of over 50% in size. In short, it runs like this:
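Following a 2hr exposure of overnight-plated wild-type HCT-116 cells to DMSO-delivered compounds, CellTiter-Glo was added and luminescence recorded after 30min at room temperature.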

Assay [5] is described as follows: qHTS assay to identify small molecule agonists of the sonic hedgehog signaling (Shh) pathway - cell viability counter screen (AID 1259366). Further: nearly all actives have a fitted effect of over 50% in size. The procedure, abridged:
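After a 4hr attachment at 37C, NIH/3T3 cells bearing an integrated Gli1-driven luciferase reporter were dosed with compounds. Treatment lasted 24hr, with the final hour including CellTiter-Fluor for a fluorescence viability measurement.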

Assay [6] is described as follows: qHTS assay to identify small molecule antagonists of the sonic hedgehog signaling (Shh) pathway - cell viability counter screen (AID 1259367). Further: nearly all actives have a fitted effect of over 55% in size. The procedure, abridged: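 NIH/3T3-derived Gli1-Luc reporter cells (2,000 per well) rested 4 hr at 37 C, then received DMSO compounds plus conditioned medium. After 23 hr of treatment, CellTiter-Fluor was added for 1 hr at 37C and fluorescence read.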

Assay [7] is described as follows: qHTS assay to identify small molecule agonists of the sonic hedgehog signaling (Shh) pathway (AID 1259368; calls by dose curve;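 further: NIH/3T3-derived 3T3Gli1-Luc cells carrying a stable Gli1-driven firefly luciferase reporter; series mostly up to about 92 µM; nearly all actives have a fitted effect of over 15% in size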). In short, it runs like this:
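A Gli1 transcriptional response element controlled firefly luciferase in 3T3Gli1-Luc cells. Compounds and a positive control were added 4 hr after plating, and cells were incubated a further 24 hr at 37 C before luminescence detection.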

Assay [8] can be described thus: qHTS assay to identify small molecule antagonists of the sonic hedgehog signaling (Shh) pathway (AID 1259369; calls by dose curve; further: nearly all actives have a fitted effect of over 45% in size; further: potency means the concentration at half of the fitted maximal effect). The procedure, abridged: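 For antagonist detection, the reporter line received test compounds together with conditioned medium, incubated 24hr at 37 C, 5% CO2, then luminescence was recorded following 30min room-temperature luciferase reagent incubation.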

The target of assay [9] is Estrogen receptor beta (Homo sapiens) (UniProt Q92731). In words: qHTS assay to identify small molecule agonists of the estrogen receptor beta (ER-beta) signaling pathway (AID 1259377; active means well fitted activation curve with a large enough effect in the signal ratio in the repeat runs, not every such curve was filed as active; the % refers to the signal ratio). In short, it runs like this:
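In HEK293T cells bearing a UAS-beta-lactamase reporter under ER-beta control, DMSO-delivered compounds were incubated for 16 hr at 37C. Activity was detected as fluorescence 2 hours after LiveBLAzer B/G FRET substrate addition.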

For assay [10] the target is unchanged. The assay is described as follows: qHTS assay to identify small molecule antagonists of the estrogen receptor beta (ER-beta) signaling pathway (AID 1259378; active means well fitted inhibition curve with a large enough effect in the signal ratio in the repeat runs, not every such curve was filed as active; the % refers to the signal ratio). In short, it runs like this:
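ER-beta-UAS-bla HEK293T (GripTite) cells in 2% charcoal-stripped FBS medium were preincubated 6 hr at 37C, dosed with compound, then stimulated with 1 nM E2 (final) for 16 hr; beta-lactamase reporter read by B/G FRET fluorescence after 2 hr substrate loading.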

A short description of assay [11]: qHTS assay to identify small molecule agonists of the androgen receptor (AR) signaling pathway in the presence of an antagonist - cell viability counter screen (AID 1259379).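 Further: MDA-kb2 human breast cancer cells carrying an MMTV luciferase reporter; series mostly up to about 92 µM; nearly all actives have a fitted effect of over 25% in size.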 In short, it runs like this: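 Seed MDA-kb2 at 3,000 cells/well; incubate 5 hr, 37C, 0% CO2. Add nilutamide to 3.0uM final, then pin compounds at 15 concentrations. Incubate 16 hr. Add CellTiter-Fluor at 15 hr, read fluorescence after 1 hr.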

Assay [12] in a line: qHTS assay to identify small molecule agonists of the estrogen receptor beta (ER-beta) signaling pathway - cell viability counter screen (AID 1259380). Further: nearly all actives have a fitted effect of over 30% in size. Further: potency means the concentration at half of the fitted maximal effect. In short, it runs like this:
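CellTiter-Glo read, 30 min RT, same wells as bla assay; cells ER-beta-UAS-bla HEK293T; 16 hr compound, 37C; medium 2% charcoal-stripped FBS.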

The target in assay [13] is Androgen receptor (Homo sapiens) (UniProt P10275). The assay is described as follows: qHTS assay to identify small molecule agonists of the androgen receptor (AR) signaling pathway in the presence of an antagonist (AID 1259381; calls by dose curve; further: nearly all actives have a fitted effect of over 15% in size; further: potency means the concentration at half of the fitted maximal effect). In short, it runs like this:
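Test compounds at 15 concentrations were incubated for 16hr with MDA-kb2 reporter cells in presence of 3.0uM nilutamide (final). Signal: ONE-Glo luciferase luminescence.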

Assay [14] in a line: qHTS assay to identify small molecule antagonists of the estrogen receptor beta (ER-beta) signaling pathway - cell viability counter screen (AID 1259382). Further: series mostly up to about 92 µM; nearly all actives have a fitted effect of over 55% in size. The procedure, abridged: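 In this multiplexed counter screen, cells were seeded at 2,000 per well in medium with 2% charcoal-stripped FBS and incubated 6 hr before compound and 1nM final E2 were added. Sixteen hours later, ATP-based luminescence reported viability.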

Assay [15] concerns the target Estrogen receptor (Homo sapiens) (UniProt P03372). In words: qHTS assay to identify small molecule agonists of the estrogen receptor alpha (ER-alpha) signaling pathway in the presence of an antagonist (AID 1259383; calls by dose curve; further: nearly all actives have a fitted effect of over 15% in size; further: potency means the concentration at half of the fitted maximal effect; on activation: top concentration of the series differs between compounds). In short, it runs like this:
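Stably transfected VM7Luc4E2 reporter cells, kept 5 days in charcoal-stripped serum, received ICI-182,780 at 10.0nM final before compound addition. Following 22hr incubation at 37C and 5% CO2, luciferase signal was read by luminescence.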

The nature of assay [16]: qHTS assay to identify small molecule agonists of the estrogen receptor alpha (ER-alpha) signaling pathway in the presence of an antagonist - cell viability counter screen (AID 1259386).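 Further: series mostly up to about 92 µM; cells exposed to compounds for 22 h at 37 °C before the viability read; nearly all actives have a fitted effect of over 30% in size.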 In short, it runs like this: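 Viability counter screen using VM7Luc4E2 (full-length ER-alpha, four ERE-luciferase). The cells were treated with compounds alongside ICI-182,780 10.0nM for 22hr, and live-cell protease fluorescence was quantified with CellTiter-Fluor.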

A short description of assay [17]: qHTS assay to identify small molecule HDAC inhibitors (AID 1259364).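 Further: wild-type HCT-116 cells with endogenous class I/II HDAC activity; top concentration of the series differs between compounds; nearly all actives have a fitted effect of over 45% in size.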 The procedure, abridged:
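Read-out: luminescence of HDAC-Glo I/II reagent, 30 min RT, reflecting class I/II deacetylase activity in whole HCT-116 cells pre-exposed 2 h to DMSO-dissolved compounds.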

Assay [18] is described as follows: qHTS assay to identify small molecule agonists or antagonists of the thyroid stimulating hormone receptor (TSHR) signaling pathway - wild type cell line counter screen (AID 1259384; calls by dose curve). The procedure, abridged:
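Wild-type HEK293 cells were plated 18 h at 37 C/5% CO2, pin-dosed with compound plus Ro20-1724 medium, held 30 min at room temperature, then given cAMP-d2 and anti-cAMP-cryptate; fluorescence was read after 1 h. Fifteen concentrations, triplicate.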

Assay [19] deals with Thyrotropin receptor (Homo sapiens) (UniProt P16473). In words: qHTS assay to identify small molecule antagonists of the thyroid stimulating hormone receptor (TSHR) signaling pathway (AID 1259385; calls by dose curve; further: nearly all actives have a fitted effect of over 20% in size). The procedure, abridged:
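TSHR-HEK293 cells were plated and held 18 h at 37C/5% CO2, then given compound plus Ro20-1724 and stimulated with TSH at 1.5 ng/mL final. After 30 min at room temperature, cAMP was detected with cAMP-d2/anti-cAMP-cryptate (1 h) by fluorescence.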

A short description of assay [20]: qHTS assay to identify small molecule phospholipidosis (PLD) inducers (AID 1259344; active means well fitted curve in the direction sought with a large enough effect; an effect the other way counts as inactive or inconclusive). In short, it runs like this: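 HepG2 cells on collagen I, attached 4 h at 37 C, were co-treated with compound and LipidTOX Red dye for 24 h at 37 C, then fixed with paraformaldehyde plus Hoechst 33342 and imaged by high-content microscopy for phospholipid accumulation.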

Eight compounds from PubChem BioAssay (Tox21) can be followed below.

Values without a mark were called inactive. Inconclusive results are not listed. Active and inactive are the calls of the source. Unless noted, the call rests on the fitted dose curve; in most records, active means well fitted curve in the direction sought with a large enough effect in the repeat runs; inconclusive means weak or mixed curves; inactive means no such curve, though single readings can be large; an effect the other way counts as inactive or inconclusive.
On the % scale 0 is the no-effect control and ±100 the full control effect.

Sequence of Estrogen receptor beta (Homo sapiens) (Q92731 whole entry, looked up): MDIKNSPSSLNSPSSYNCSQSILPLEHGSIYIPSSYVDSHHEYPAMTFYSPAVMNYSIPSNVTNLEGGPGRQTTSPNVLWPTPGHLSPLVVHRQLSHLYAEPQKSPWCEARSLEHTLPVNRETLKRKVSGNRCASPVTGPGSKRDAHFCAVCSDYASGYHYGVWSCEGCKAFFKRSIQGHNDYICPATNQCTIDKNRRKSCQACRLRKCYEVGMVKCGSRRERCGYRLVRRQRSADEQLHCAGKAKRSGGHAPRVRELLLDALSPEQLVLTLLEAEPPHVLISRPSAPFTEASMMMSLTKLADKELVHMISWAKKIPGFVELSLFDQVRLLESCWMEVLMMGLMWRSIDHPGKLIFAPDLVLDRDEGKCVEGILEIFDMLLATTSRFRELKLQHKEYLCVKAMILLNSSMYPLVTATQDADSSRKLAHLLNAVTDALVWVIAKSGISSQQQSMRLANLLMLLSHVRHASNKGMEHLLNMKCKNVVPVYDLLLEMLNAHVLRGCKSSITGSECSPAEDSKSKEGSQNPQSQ
Sequence of Androgen receptor (Homo sapiens) (P10275 whole entry, looked up): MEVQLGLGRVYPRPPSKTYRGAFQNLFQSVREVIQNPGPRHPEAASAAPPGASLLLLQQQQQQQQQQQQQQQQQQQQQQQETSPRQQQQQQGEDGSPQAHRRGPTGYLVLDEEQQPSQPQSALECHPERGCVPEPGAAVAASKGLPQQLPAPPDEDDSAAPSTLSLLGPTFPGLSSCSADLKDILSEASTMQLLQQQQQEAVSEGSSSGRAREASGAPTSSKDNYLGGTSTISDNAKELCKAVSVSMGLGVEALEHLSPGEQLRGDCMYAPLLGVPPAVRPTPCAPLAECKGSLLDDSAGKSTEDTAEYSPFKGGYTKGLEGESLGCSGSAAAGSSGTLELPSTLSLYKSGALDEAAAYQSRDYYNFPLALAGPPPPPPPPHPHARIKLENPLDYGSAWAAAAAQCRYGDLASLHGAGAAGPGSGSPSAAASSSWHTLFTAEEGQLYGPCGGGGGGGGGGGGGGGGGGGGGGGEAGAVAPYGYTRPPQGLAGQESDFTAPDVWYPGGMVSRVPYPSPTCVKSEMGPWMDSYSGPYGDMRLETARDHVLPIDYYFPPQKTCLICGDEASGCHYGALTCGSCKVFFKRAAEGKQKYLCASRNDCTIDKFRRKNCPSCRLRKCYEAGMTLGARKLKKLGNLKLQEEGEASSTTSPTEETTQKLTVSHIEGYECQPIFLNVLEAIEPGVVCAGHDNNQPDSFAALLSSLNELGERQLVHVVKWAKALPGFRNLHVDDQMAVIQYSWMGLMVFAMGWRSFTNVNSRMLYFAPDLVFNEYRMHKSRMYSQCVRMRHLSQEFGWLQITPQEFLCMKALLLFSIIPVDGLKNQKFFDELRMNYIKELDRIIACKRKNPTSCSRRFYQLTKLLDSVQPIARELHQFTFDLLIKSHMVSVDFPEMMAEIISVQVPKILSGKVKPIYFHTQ
Sequence of Thyrotropin receptor (Homo sapiens) (P16473 whole entry, looked up): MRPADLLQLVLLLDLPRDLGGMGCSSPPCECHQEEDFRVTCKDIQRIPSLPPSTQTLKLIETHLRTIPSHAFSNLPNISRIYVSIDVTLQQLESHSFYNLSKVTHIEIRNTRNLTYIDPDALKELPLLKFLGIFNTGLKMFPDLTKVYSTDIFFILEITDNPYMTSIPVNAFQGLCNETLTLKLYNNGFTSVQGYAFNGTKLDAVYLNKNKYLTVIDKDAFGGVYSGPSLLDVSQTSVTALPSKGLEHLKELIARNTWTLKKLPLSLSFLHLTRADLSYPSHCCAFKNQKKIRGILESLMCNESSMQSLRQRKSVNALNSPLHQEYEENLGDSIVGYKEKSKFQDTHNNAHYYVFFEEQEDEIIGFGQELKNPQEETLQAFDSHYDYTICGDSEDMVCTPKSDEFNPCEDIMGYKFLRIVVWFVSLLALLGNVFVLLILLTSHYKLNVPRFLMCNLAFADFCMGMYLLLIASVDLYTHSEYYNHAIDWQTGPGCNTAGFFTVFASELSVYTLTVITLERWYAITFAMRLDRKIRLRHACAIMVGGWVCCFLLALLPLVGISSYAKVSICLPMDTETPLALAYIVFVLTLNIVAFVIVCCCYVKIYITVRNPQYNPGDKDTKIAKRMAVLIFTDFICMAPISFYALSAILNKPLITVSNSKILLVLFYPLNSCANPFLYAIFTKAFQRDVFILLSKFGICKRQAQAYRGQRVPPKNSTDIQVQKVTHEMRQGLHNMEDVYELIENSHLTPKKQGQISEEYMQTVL
Sequence of Estrogen receptor (Homo sapiens) (P03372 whole entry, looked up): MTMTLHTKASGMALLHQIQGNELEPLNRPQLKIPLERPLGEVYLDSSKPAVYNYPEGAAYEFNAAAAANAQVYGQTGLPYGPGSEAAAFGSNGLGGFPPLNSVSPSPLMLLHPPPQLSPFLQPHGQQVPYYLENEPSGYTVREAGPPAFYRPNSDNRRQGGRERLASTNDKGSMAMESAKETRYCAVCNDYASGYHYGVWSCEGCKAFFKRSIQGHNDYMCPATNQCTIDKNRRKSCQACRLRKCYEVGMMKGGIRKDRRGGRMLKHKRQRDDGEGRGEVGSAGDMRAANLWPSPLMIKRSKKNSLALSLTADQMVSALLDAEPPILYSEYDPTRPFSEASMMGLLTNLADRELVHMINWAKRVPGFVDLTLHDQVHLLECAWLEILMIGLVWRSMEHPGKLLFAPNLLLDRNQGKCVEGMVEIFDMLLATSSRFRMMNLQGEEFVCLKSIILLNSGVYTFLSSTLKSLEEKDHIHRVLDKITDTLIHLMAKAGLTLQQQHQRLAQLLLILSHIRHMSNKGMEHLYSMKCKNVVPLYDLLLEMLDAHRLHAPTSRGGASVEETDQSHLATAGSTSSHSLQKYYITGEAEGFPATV

On to `N#CC(Cl)(Cl)Cl`, for which the result in assay [1], in assay [4], in [7] and in [9] was inactive. Moreover, the Potency entry in assay [2], in assay [3], in assay [5], in assay [6], in [8] and in assay [10] was “inactive” throughout. Also, the Potency result in assay [11], in [12], in [13], in assay [14], in assay [15] and in assay [16] was “inactive” in each case.
With `CC(Oc1ccc(Oc2ncc(C(F)(F)F)cc2Cl)cc1)C(=O)O` (stereo not drawn), the result in [1], in [4] and in assay [7] was inactive. Besides, the Potency result in [2], in assay [3], in [17], in [5], in assay [6] and in assay [11] was “inactive” each time. The Potency entry in assay [13], in assay [18], in [19] and in [16] was “inactive” throughout. The Potency in [12] was 17.2 µM (active).
For the compound `CCC(=O)c1ccccc1`, the outcome in assay [1], in [4], in assay [7] and in assay [9] was inactive. Further, the Potency result in assay [2], in assay [3], in assay [5], in assay [6], in assay [8] and in [10] was “inactive” throughout. In addition, the Potency entry in assay [11], in assay [12], in assay [13], in assay [14], in assay [15] and in [18] was “inactive” throughout. For the same compound, the Potency entry in assay [19] and in assay [16] was “inactive” in each case.
As for `CC1=C(C(=O)O)N2C(=O)[C@@H](N)[C@H]2SC1`, the viability change, negative = cytotoxic in assay [1] was 2.31% [at 19 µM]; in assay [5], -3.69% [at 19 µM]; in assay [6], 2.83% [at 19 µM]. Further, the activity, negative = inhibition in assay [2] is 15.5% [at 19 µM]; in [10], 20.1% [at 19 µM]. In addition, the activity change, negative = inhibition in [3] is 0.965% [at 19 µM]; in assay [17] it was 5.61% [at 19 µM]; in assay [8], -0.41% [at 19 µM]. For the same compound, the activity change, negative = cytotoxicity in assay [4] was 3.22% [at 19 µM]; in assay [11] it was -2.71% [at 19 µM]; in assay [12], 7.09% [at 19 µM]; in assay [14], 15.3% [at 19 µM]; in assay [16], 2.04% [at 19 µM]. Besides, in assay [7], the activity change is 0.0682% [at 18.9 µM]. In addition, the activation in assay [9] is 1.69% [at 19 µM]; in assay [13], -0.0648% [at 19 µM]; in [15] it was 0.456% [at 19 µM].
On to `C#C[C@]1(O)C=C[C@H]2[C@@H]3CCC4=CC(=O)CC[C@@H]4[C@H]3CC[C@@]21CC`, for which the result in assay [1], in [20], in assay [4], in assay [7] and in assay [9] was inactive. For the same compound, the Potency result in assay [2], in assay [3], in assay [5], in assay [6], in assay [11] and in assay [14] was “inactive” throughout. The Potency result in assay [18], in assay [19] and in assay [16] was “inactive” in each case. In addition, the Potency in assay [8] was 15 µM (active); in assay [13], 0.133 µM (active); in [15], 3.35 µM (active).
For the compound `Cc1nc(N)nc(N)n1`, the result in assay [1], in assay [4] and in assay [7] was inactive. Moreover, the Potency result in assay [2], in assay [3], in assay [17], in assay [5], in [6] and in assay [8] was “inactive” throughout. Moreover, the Potency result in [11], in assay [12], in assay [14] and in assay [16] was “inactive” each time.
Consider `O=CNC(N1CCN(C(NC=O)C(Cl)(Cl)Cl)CC1)C(Cl)(Cl)Cl` (stereo not drawn), for which the outcome in [1], in assay [4] and in assay [7] was inactive. In addition, the Potency in [2] was 30.6 µM (active). Moreover, the Potency result in assay [3], in [5], in [6], in assay [8], in assay [10] and in [11] was “inactive” throughout. For the same compound, the Potency entry in [12], in [13], in assay [14], in assay [15], in assay [18] and in assay [19] was “inactive” throughout. Besides, the Potency entry in assay [16] is “inactive”.
Take `CCOP(=S)(OCC)Oc1ncn(-c2ccccc2)n1`: the outcome in [1], in assay [4], in assay [7] and in [9] was inactive. For the same compound, the Potency result in [2], in assay [3], in assay [17], in assay [5], in [6] and in assay [8] was “inactive” each time. Also, the Potency result in assay [10], in assay [11], in assay [13], in assay [14], in assay [15] and in assay [16] was “inactive” throughout.
